Test results reported in PubChem BioAssay (NCATS).
Inconclusive results are not listed. Where a call stands in place of a potency, no number is given. Values without a mark were called inactive. The source made the active and inactive calls. Calls follow the shape of the dose curve; as a rule, active = well fitted curve in the direction sought with a large enough effect; inconclusive = small, poorly fitted or top-dose-only effect, or another doubt; inactive = no such curve, though single readings can be large; an effect the other way counts as inactive or inconclusive.

Legend:
[1] = molecular target: Furin (Homo sapiens) (UniProt P09958); test: Furin counterscreen qHTS for Zika virus inhibitors (AID 1347149); also: nearly all actives have a fitted effect of over 70% in size; also: potency is read from the fitted curve at half-maximal effect
Furin (Homo sapiens), sequence (P09958 whole entry, looked up): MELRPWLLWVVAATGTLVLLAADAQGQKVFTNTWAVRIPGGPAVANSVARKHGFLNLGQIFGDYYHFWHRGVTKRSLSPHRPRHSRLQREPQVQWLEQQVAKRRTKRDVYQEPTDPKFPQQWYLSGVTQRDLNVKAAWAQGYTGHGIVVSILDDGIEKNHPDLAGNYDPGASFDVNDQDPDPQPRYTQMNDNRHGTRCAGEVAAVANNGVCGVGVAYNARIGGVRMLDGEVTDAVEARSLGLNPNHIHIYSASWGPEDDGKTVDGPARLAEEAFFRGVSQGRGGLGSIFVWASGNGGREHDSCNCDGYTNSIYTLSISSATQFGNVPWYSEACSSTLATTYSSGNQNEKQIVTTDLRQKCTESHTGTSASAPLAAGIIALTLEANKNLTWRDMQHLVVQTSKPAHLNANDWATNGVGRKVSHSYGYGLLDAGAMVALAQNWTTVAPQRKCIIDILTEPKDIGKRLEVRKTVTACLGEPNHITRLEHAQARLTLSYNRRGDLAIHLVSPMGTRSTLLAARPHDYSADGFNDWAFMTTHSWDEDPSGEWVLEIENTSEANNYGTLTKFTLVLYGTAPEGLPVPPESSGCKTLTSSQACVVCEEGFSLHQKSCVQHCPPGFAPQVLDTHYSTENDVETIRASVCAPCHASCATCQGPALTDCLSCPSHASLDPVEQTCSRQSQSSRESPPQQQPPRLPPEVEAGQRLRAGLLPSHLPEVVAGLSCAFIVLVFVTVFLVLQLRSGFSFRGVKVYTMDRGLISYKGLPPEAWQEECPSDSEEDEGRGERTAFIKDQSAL
Summary of the method: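 Fluorogenic cleavage of BOC-RVRR-AMC (2 microM final, Km ~15 µM) was monitored (ex 340, em 450 nm) at 37C after 15 min RT preincubation of 5 nM furin with compounds in HEPES pH 7.0 buffer with CaCl2 and Triton X-100. Percent inhibition was fitted to a 4-parameter Hill curve.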

[2] = test system: Zika virus NS2B-NS3 protease (unlinked); test: Optimization of GU AMC qHTS for Zika virus inhibitors: Unlinked NS2B-NS3 protease assay (AID 1347151); details: recombinant ZIKV NS2B-NS3 protease, fluorogenic AMC substrate; also: potency is read from the fitted curve at half-maximal effect; nearly all actives have a fitted effect of over 80% in size
Summary of the method: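 Fluorescence gain (340/450 nm) over 15 min at room temperature, ~20% conversion, gave percent inhibition fitted to a 4-parameter Hill equation; enzyme was unlinked NS2B-NS3 (25 nM final), pH 8.0 Tris buffer.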

[3] = test system: Zika virus NS2B-NS3 protease; test: Primary screen GU AMC qHTS for Zika virus inhibitors (AID 1347154); also: nearly all actives have a fitted effect of over 70% in size
Summary of the method: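 Fluorogenic AMC-substrate cleavage by noncovalent NS2B-NS3 protease complex (25 nM, pH 8.0 Tris buffer with Tween 20) followed for 15 minutes at room temperature (~20% conversion). Percent inhibition from ex340/em450 signal change, fitted by 4-parameter Hill equation.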

[4] = ZIKV-mCherry secondary qHTS for Zika virus inhibitors (AID 1347158); also: top concentration of the series differs between compounds
Summary of the method: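 After overnight seeding at 37 °C, Vero cells receive compound and then ZIKV-mCherry (MOI 1). Following 48-72 h infection, cells are fixed, counterstained with Hoechst, and imaged; percent infected cells is derived from an mCherry intensity cut-off of 450 RFU.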

[5] = test system: Zika virus NS2B-NS3 protease (linked construct); test: 384 well plate NINDS Rhodamine confirmatory qHTS for Zika virus inhibitors (AID 1347164);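 also: fluorescence from protease cleavage of Ac-LKRR-rhodamine 110 substrate; nearly all actives have a fitted effect of over 65% in size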; also: potency is read from the fitted curve at half-maximal effect
Summary of the method: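 Fluorescence at 485/538 nm was measured 25 minutes after adding 10 microM Ac-LKRR-Rd substrate, in the dark at room temperature. The protease (5, 30 or 60 nM final) had been preincubated ~15 minutes with compound; aprotinin as control.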

[6] = Vero cells viability qHTS for Zika virus inhibitors (AID 1347167)
Summary of the method: (§1)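 Compounds were tested in concentration series on cells grown in DMEM containing 4% FBS. After 24 to 48 hours, cellular ATP was measured by luminescence with CellTiter Glo.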

[7] = test system: Zika virus NS2B-NS3 protease (unlinked complex); test: Primary screen GU Rhodamine qHTS for Zika virus inhibitors: Unlinked NS2B-NS3 protease assay (AID 1347159); also: nearly all actives have a fitted effect of over 60% in size; also: potency is read from the fitted curve at half-maximal effect
Summary of the method: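 Noncovalent NS2B hydrophilic domain/NS3 protease complex (25 nM final) in 10 mM Tris-HCl pH 8.0, 0.01% Tween 20, preincubated 15 min with compounds (up to 114 microM), then 1.5 microM Rhodamine110 substrate. Fluorescence change over 15 min fitted to 4-parameter Hill.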

[8] = test system: Zika virus NS2B-NS3 protease (linked construct); test: Primary screen NINDS Rhodamine qHTS for Zika virus inhibitors (AID 1347160); also: nearly all actives have a fitted effect of over 55% in size; also: potency is read from the fitted curve at half-maximal effect
Summary of the method: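 Purified NS2B-NS3 protease with the NS2B hydrophilic domain joined by a flexible linker (25 nM) in 10 mM Tris-HCl pH 8.0, 0.01% Tween 20, preincubated 15 min at RT with compound; Rhodamine110 peptide substrate 1.5 µM; fluorescence change over 15 min; 4-parameter Hill fit.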

[9] = test system: Zika virus NS2B-NS3 protease (linked construct); test: Confirmatory screen NINDS AMC qHTS for Zika virus inhibitors (AID 1347152); also: potency is read from the fitted curve at half-maximal effect; nearly all actives have a fitted effect of over 70% in size
Summary of the method: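 IC50s from 4-parameter Hill fits of percent inhibition, based on AMC fluorescence gain (340/450 nm) over 15 min with 10 microM Bz-Nle-KRR-AMC. Enzyme: 1 nM linked NS2B-NS3 in Tris-HCl pH 8.0; 15-min compound preincubation.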

[10] = test system: Zika virus NS2B-NS3 protease (unlinked complex); test: Confirmatory screen GU AMC qHTS for Zika virus inhibitors (AID 1347153); details: Recombinant NS2B-NS3 protease, AMC substrate fluorescence;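 also: enzyme at 25 nM with substrate at 10 µM below its Km of 18.3 µM; potency is read from the fitted curve at half-maximal effect; nearly all actives have a fitted effect of over 70% in size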
Summary of the method: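 Unlinked NS2B-NS3 complex (25 nM) in 10 mM Tris-HCl pH 8.0, 0.01% Tween 20 preincubated 15 min with compound, then 10 microM Bz-Nle-KRR-AMC (Km 18.3 µM). Fluorescence change over 15 min, normalized, Hill-fitted.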

[11] = Confirmatory screen GU Rhodamine qHTS for Zika virus inhibitors qHTS (AID 1347157); details: purified enzyme assay, Rhodamine110 substrate fluorescence, 15 min
Summary of the method: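 In dose–response format, inhibition of unlinked protease (25 nM) was measured with 1.5 microM bis-peptide Rhodamine110 substrate. Aprotinin served as the intraplate control.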

[12] = Confirmatory screen NINDS Rhodamine qHTS for Zika virus inhibitors (AID 1347161); details: purified enzyme assay, Rhodamine110 substrate fluorescence, 15 min; also: potency is read from the fitted curve at half-maximal effect; nearly all actives have a fitted effect of over 60% in size
Summary of the method: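 Purified linked NS2B-NS3 protease (NS2B hydrophilic domain joined to NS3 protease by flexible linker), 25 nM in 10 mM Tris-HCl pH 8.0, 0.01% Tween 20. Compounds titrated, 15 min preincubation at room temperature; 1.5 microM Rhodamine110 substrate, FITC fluorescence change over 15 min.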

[13] = HepG2 cells viability qHTS for Zika virus inhibitors (AID 1347168)
Summary of the method: as §1

**Q.** For `CC(C)N=c1cc2n(-c3ccc(Cl)cc3)c3ccccc3nc-2cc1Nc1ccc(Cl)cc1`, which Potency [1] is on record?
**A.** inactive

**Q.** And the Potency [2]?
**A.** 0.607 µM (active)

**Q.** What about the outcome [3] of the same molecule?
**A.** inactive

**Q.** And the outcome [4]?
**A.** inactive

**Q.** And the Potency [5]?
**A.** inactive

**Q.** And the outcome [6]?
**A.** inactive

**Q.** For `CC(=O)OC(C)OC(=O)C(C)c1ccc(-c2ccccc2)c(F)c1` (stereo unspecified), which outcome [3] is on record?
**A.** inactive

**Q.** Which Potency [1] does the source give for `C=C1CC[C@@H]2[C@](C)(CO[C@@H]3O[C@H](CO)[C@@H](O)[C@H](O)[C@H]3O)CCC[C@@]2(C)[C@@H]1CCC1=CCOC1=O` here?
**A.** inactive

**Q.** And the Potency [7]?
**A.** inactive

**Q.** What about the Potency [8] of the same molecule?
**A.** inactive

**Q.** What does the source list for `O=C(O)c1cnn(-c2nc3cc(OC(F)(F)F)c(Cl)cc3[nH]2)c1`?
**A.** Potency [1]: 90.2 µM (active); Potency [9]: 40.3 µM (active); Potency [10]: 32 µM (active); Potency [11]: 12.7 µM (active); outcome [4]: inactive; Potency [7]: 5.01 µM (active); Potency [8]: 2 µM (active); Potency [12]: 5.69 µM (active); Potency [5]: 0.794 µM (active); outcome [6]: inactive; outcome [13]: inactive

**Q.** With `N#Cc1ccnc(N2C(=O)CC[C@H]2C(=O)N(c2cncc(F)c2)[C@H](C(=O)NC2CC(F)(F)C2)c2ccccc2Cl)c1` as the molecule, how does the Potency [7] read?
**A.** inactive

**Q.** And the Potency [8]?
**A.** inactive

**Q.** For `COc1cc2c(cc1O)C1(Cc3ccc4c(c3C1=O)OCO4)N(C)CC2` (stereo unspecified), which Potency [7] is on record?
**A.** inactive

**Q.** What about the Potency [8] of the same molecule?
**A.** inactive

**Q.** With `COc1cc(COC2OC(CO)C(O)C(O)C2O)cc(OC)c1O` (stereo unspecified) as the molecule, how does the Potency [7] read?
**A.** inactive

**Q.** What about the Potency [8] of the same molecule?
**A.** inactive

**Q.** Which Potency [7] does the source give for `Nc1ncnc2c1ncn2[C@H]1CCCO1` here?
**A.** inactive

**Q.** And the Potency [8]?
**A.** inactive

**Q.** Which Potency [7] does the source give for `O=C(Nc1cccnn1)N1CCC(=Cc2cccc(Oc3ccc(C(F)(F)F)cn3)c2)CC1` here?
**A.** inactive

**Q.** What about the Potency [8] of the same molecule?
**A.** inactive
